Hits are enriched below; roughly 9.2% of the tested compounds scored in any of these assays.
Rab9 promoter act = activators of Rab9 promoter. Huh7 Rab9 promoter-luciferase reporter, luminescence, 24 h. Potency, µM (titrated, usually from 9.22 µM), without a hit: top-dose activation, negative = inhibition, most hits filed as activators. hit rate 2.8% among 320,000; note: % of control where 0% means no effect; nearly all actives have a fitted effect of over 60% in size
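Steps: seed 1500 Huh7 Rab9-luc cells per well, rest 2 h at 37 °C; add compound in DMSO; incubate 24 h; add luciferase reagent, 10 min ambient; read luminescence.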
NPC1 prom act = activates the NPC1 promoter. AID 485313. hit rate 2.4% among 320,000. Potency, µM (highest dose often 9.22 µM), for inactives: at the highest dose activation, usual class: activators. Huh7 NPC1 promoter luciferase reporter, 24 h; note: % of control where 0% means no effect; nearly all actives have a fitted effect of over 60% in size
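Luciferase expression driven by the NPC1 promoter was measured in stably transfected Huh7 cells after a 24 h compound incubation, using a luciferase reagent and a luminescence read.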
SMN2 splice up = enhancers of SMN2 splice variant expression; HEK293 SMN2-luciferase splicing reporter, luminescence, 30-36 h; Potency, µM (doses to about 46.1 µM), inactives show at the top dose activity change, positive = activation, hits mostly activators; hit rate 2.8% among 210,000; AID 1458; note: % of control where 0% means no effect; nearly all actives have a fitted effect of over 55% in size
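qHTS luciferase splicing reporter: luminescence rises when SMN2 exon 7 is included in transfected HEK293 cells. Compound exposure lasted 30-36 h at 37C, with 4.5 mM final sodium butyrate as control, followed by a ONE-Glo read.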
FLuc counter = firefly luciferase modulation, counter-screen for miR-21 project; purified FLuc, Km substrates, luminescence inhibition; Potency, µM (titrated, usually from 57.5 µM), for the others: at the top dose activity change, negative = inhibition, most hits filed as inhibitors; hit rate 6.9% among 360,000;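 note: plate controls were vehicle for no effect and reference inhibitor for full effect; nearly all actives have a fitted effect of over 55% in size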
Target sequence (P08659 whole entry, looked up): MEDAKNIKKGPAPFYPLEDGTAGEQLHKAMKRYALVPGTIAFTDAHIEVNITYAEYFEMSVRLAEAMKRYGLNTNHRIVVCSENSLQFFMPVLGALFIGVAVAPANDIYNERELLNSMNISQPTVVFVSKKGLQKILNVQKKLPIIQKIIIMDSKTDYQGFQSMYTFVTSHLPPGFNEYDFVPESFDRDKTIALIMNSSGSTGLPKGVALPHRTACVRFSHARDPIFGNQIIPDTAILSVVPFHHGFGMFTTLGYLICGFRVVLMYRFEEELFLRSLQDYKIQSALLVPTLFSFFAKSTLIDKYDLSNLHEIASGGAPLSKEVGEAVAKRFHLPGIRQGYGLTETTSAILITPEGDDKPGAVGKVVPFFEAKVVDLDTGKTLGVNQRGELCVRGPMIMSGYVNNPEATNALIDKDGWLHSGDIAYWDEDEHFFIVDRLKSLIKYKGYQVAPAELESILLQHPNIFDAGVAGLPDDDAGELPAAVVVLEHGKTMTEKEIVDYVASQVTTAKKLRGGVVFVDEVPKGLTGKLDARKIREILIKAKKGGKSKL
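Biochemical qHTS of compounds, final roughly 60 µM downward over six points, against 10 nM purified firefly luciferase using Km concentrations of substrates (10 uM D-luciferin, 10 uM ATP) in Tris acetate pH 7.5 buffer; luminescence output.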
ELG1 repair inh = ELG1-dependent DNA repair inhibition; HEK293T ELG1-luciferase reporter, luminescence, 16 h; DNA damage induced by 5-fluorouridine; Potency, µM (doses to about 46.1 µM), inactives show at the top dose activity change, negative = inhibition, most hits filed as inhibitors; hit rate 2.3% among 330,000; note: % is set by controls: 0 for no effect and ±100 for the full control effect; nearly all actives have a fitted effect of over 55% in size
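Overnight (16 hr) co-exposure of 2,000 cells/well to 5-fluorouridine and compound at 37 °C preceded detection. Luciferase was quantified via ONE-Glo luminescence; loss of signal denotes inhibition.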
ELG1 genotoxic = genotoxicity induction in ELG1-luciferase HEK293T cells; HEK293T ELG1-luciferase reporter, luminescence, 16 h; Potency, µM (highest dose often 46 µM), for inactives: at the top dose activity change, positive = activation, actives largely listed as activators; hit rate 1.3% among 330,000; note: % of control where 0% means no effect; nearly all actives have a fitted effect of over 60% in size
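HEK293T cells expressing luciferase-tagged ELG1 were exposed to compound or DMSO vehicle for 16 hr at 37 °C and 5% CO2. Luciferase activity was then measured with ONE-Glo after 30 min at room temperature.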
Active calls of the source: *; u = inconclusive; x = no result given; [ ] = another dose, or the depositor's remark. Calls come from the whole dose curve; as a rule, active = well fitted curve in the direction sought with a large enough effect; inconclusive = small, poorly fitted or top-dose-only effect, or another doubt; inactive = no such curve, though single readings can be large; an effect the other way counts as inactive or inconclusive. Potency is the fitted concentration of half-maximal effect.

SMILES	Rab9 promoter act	NPC1 prom act	SMN2 splice up	FLuc counter	ELG1 repair inh	ELG1 genotoxic
COc1ccc(/C=C(/CC(=O)NCc2ccc(Cl)cc2)c2nc3ccccc3s2)cc1	-4%	4%	-13%	-18%	27%	16%
Cc1cc2nc(-c3cccc(NC(=O)COc4ccc(Cl)c(C)c4)c3)oc2cc1C	x	x	x	1.9µM*	x	x
CCOc1ccc(-c2csc(NC(=O)C3CCCO3)n2)cc1 (centres undefined)	11%	18%	3%	15µM*	12%	u
COc1ccc(Nc2nc(CN3CCOCC3)nc3sc4c(c23)CCC(C)C4)cc1OC (centres undefined)	0%	-7%	0%	-14%	6.5µM*	2%
O=C(NC1=NCCS1)c1cc(-c2ccc(F)cc2)nc2ccccc12	1%	11%	11%	5.4µM*	u	1%
O=C(O)c1ccc(-c2nnn(Cc3ccccc3F)n2)cc1	-3%	3%	x	-4%	8%	5%
O=C(c1cccc(S(=O)(=O)N2CCCC2)c1)N1CCN(c2ncccn2)CC1	1%	-2%	-8%	3%	8%	1%
CCOC(=O)C(=CNc1ccccc1Cl)C(=O)OCC	-2%	0%	x	-7%	-9%	-2%
COc1ccc(C(=O)Nn2c(SCC(=O)NCc3ccccc3)nc3ccccc3c2=O)cc1	0.13µM*	0.4µM*	u	2.7µM*	u	0.082µM*
CC(C)(C)c1ccc(C2CC2C(=O)N/N=C\c2ccc[nH]2)cc1 (centres undefined)	-60%	-40%	x	17µM*	u	22%
O=C(O)c1ccccc1N/N=C/C1=C(N2CCOCC2)C(=C\c2ccccc2)/CC1	-2%	4%	x	u	u	-3%
CCOC(=O)c1cnc2ccc(OC)cc2c1NCCc1ccc(OC)c(OC)c1	-20%	-5%	-8%	-19%	21µM*	-7%
O=[N+]([O-])c1cccc(Cl)c1CSc1ccccn1	-2%	-5%	-1%	-7%	9%	2%
Cn1c2ccccc2c2nnc(SCC(=O)Nc3cccc(O)c3)nc21	6%	-1%	x	6.7µM*	-2%	11%
N#Cc1cccc(NC(=O)N2CCC3(CC2)CCN(C(=O)c2ccco2)CC3)c1	x	x	-18%	x	x	x
CCOc1ccc(S(=O)(=O)NCc2ccncc2)cc1NC(=O)c1ccccc1	-26%	-25%	x	-2%	4.1µM*	u
CCc1ccc(OCCSc2nc(-c3cccc(C)c3)nc3cc(=O)[nH]n23)cc1	x	x	x	-17%	x	x
COc1ccc(-c2noc(COc3cc(C)ccc3C)n2)cc1OC	x	x	-25%	-10%	x	x
O=C1CN(C(=O)Cn2ncc(Cl)c(Cl)c2=O)c2ccccc2N1	-45%	-17%	-97%	3%	u	-21%
COc1ccc(-n2nc(C(=O)O)c3ccccc3c2=O)c(OC)c1	-5%	-5%	18%	1%	11%	-2%
CCC(=O)Nc1cccc(-c2nnc(-c3cccc(NC(=O)CC)c3)o2)c1	-3%	1%	-19%	u	u	-6%
Cc1cccc(C(=O)N2CCCCCC2)c1	8%	2%	-10%	-2%	3%	2%
Cc1cc(NCCCN2CCOCC2)n2ncc(-c3ccccc3)c2n1	0.71µM*	1µM*	16µM*	7.6µM*	u	9.2µM*
O=C(c1c[nH]c2ccccc12)N1CCN(Cc2ccccc2)CC1	4%	-3%	-18%	21µM*	-6%	-5%
CC(=O)Nc1ccc2nc(NC(=O)CS(=O)(=O)c3ccccc3)sc2c1	-8%	2%	x	u	4%	2%
SMILES	Rab9 promoter act	NPC1 prom act	SMN2 splice up	FLuc counter	ELG1 repair inh	ELG1 genotoxic
O=C(NC1CCCCC1)c1ccc2c(c1)OCCO2	3.2µM*	1.4µM*	x	13µM*	u	21µM*
Cc1ccc(S(=O)(=O)NCc2ccccc2)cc1C(=O)N1CC(C)CC(C)C1 (centres undefined)	-13%	-2%	x	2%	-18%	-3%
Cc1ccc(O)c(NC(=O)c2cc(-c3cccs3)on2)c1	-1%	18%	x	2.1µM*	u	18µM*
O=C(COc1ccc(Br)cc1Br)NC(=S)N1CCCc2ccccc21	20%	-1%	3%	17µM*	u	23µM*
CCOC(=O)c1nn(-c2ccccc2C)c(=O)cc1OCC(=O)Nc1cccc(OC)c1	-2%	-3%	x	-2%	5%	16%
CCC(=O)c1ccc(OCC(=O)OCC(=O)c2cc(C)n(CC3CCCO3)c2C)cc1 (centres undefined)	-4%	4%	x	-25%	7%	0%
Cc1cccc(NS(=O)(=O)c2csc(C(N)=O)c2)c1C	-14%	-1%	x	-1%	-18%	-4%
COc1ccc2[nH]c3c(c2c1)CCn1c-3nc2ccccc2c1=O	0.25µM*	0.2µM*	1.6µM*	0.48µM*	u	u
Cc1csc(NC(=O)C2CCN(S(=O)(=O)c3ccccc3F)CC2)n1	-10%	3%	-49%	-2%	u	-12%
O=[N+]([O-])c1ccc(O)c(C2=NNC(c3ccccc3F)C2)c1 (centres undefined)	0.32µM*	1µM*	x	3.4µM*	u	5%
CCS(=O)(=O)N1CCCC(c2nc(-c3cccc(OC)c3)no2)C1 (centres undefined)	u	29%	u	u	u	15µM*
CCN(CC)S(=O)(=O)c1ccc(N2CCOCC2)c(NC(=O)Cc2ccc(Cl)cc2)c1	4%	1%	x	-15%	u	-6%
S=C(NCc1ccco1)Nc1ccc(Br)cc1Cl	u	30%	9%	27µM*	10%	u
C=CC[C@H](CC(=O)NCCO)C(=O)N[C@@H](COC(=O)[C@@H](CC=C)Cc1ccc(F)cc1)Cc1ccccc1	x	x	x	x	8%	-2%
COc1cccc(C(=O)Nc2ccccc2)c1	u	u	u	24µM*	u	u
Cc1cc(NC(=O)Nc2ccc(C)c(C)c2)no1	u	21%	x	13µM*	u	u
CCCc1nn(-c2ccccc2)c2c1C(c1cccs1)C(C#N)=C(N)O2 (centres undefined)	2%	-1%	-10%	-6%	u	0%
Cc1ccc(NC(=O)CCNC(=O)c2ccc([N+](=O)[O-])cc2)cc1S(=O)(=O)N(C)C	-3%	-9%	-28%	-3%	13µM*	-16%
Nc1ccc(C(=O)Oc2ccc([N+](=O)[O-])cc2)c(O)c1	2%	-2%	x	15µM*	9%	-1%
COC(=O)c1cc(C(=O)c2cc(F)ccc2O)cn2c(=O)c3c(C)c(C)sc3nc12	-1%	-2%	x	u	u	-5%
Cc1ccc(C)c(NS(=O)(=O)c2c(C)nc3sccn3c2=O)c1	7%	1%	x	0%	17%	2%
C/C(=N\N1C(=O)c2ccccc2C1=O)c1cccc([N+](=O)[O-])c1	1%	-1%	13%	17µM*	10%	0%

Source: PubChem (National Center for Advancing Translational Sciences (NCATS))
